Consider 64 compounds from PubChem BioAssay AID624136 (Broad Institute, 2012).

Among all 17,000 compounds or so, about 75 (0.4%) were called active.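 Rule for the calls: active = compounds whose four printed spots each glow above background more than chance allows, each with a p-value under 7%; inactive = the rest.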 What follows is part of a selection rich in actives, with near analogues and random picks from the rest.

For this experiment, the system named is mutant tumor protein p53 (GST-tagged), Homo sapiens. The experiment can be described thus: binders of human mutant p53, primary screen, biochemical, small molecule microarray, anti-GST fluorescence (AID 624136). As to conditions: small molecule microarray binding.
As for `CC(C)NC(=O)Nc1ccc2c(c1)CC(=O)N([C@@H](C)CO)C[C@@H](C)[C@@H](CN(C)S(=O)(=O)c1ccccc1)O2`, the result was inactive.

Consider `COc1ccc(S(=O)(=O)Nc2ccc3c(c2)CC(=O)N([C@@H](C)CO)C[C@@H](C)[C@@H](CN(C)C)O3)cc1`, for which the call was inactive.

`C[C@H]1CN([C@@H](C)CO)C(=O)Cc2cc(NC(=O)NC3CCCCC3)ccc2O[C@H]1CN(C)S(=O)(=O)c1ccccc1`: the result was inactive.

For `C[C@H]1CCCCO[C@H](CN(C)C(=O)Nc2ccccc2)[C@@H](C)CN([C@@H](C)CO)C(=O)c2cc(NC(=O)CCC(F)(F)F)ccc2O1`, the call was inactive.

Regarding `Cc1noc(C)c1NC(=O)N(C)C[C@@H]1Oc2ccc(NC(=O)Nc3ccc(F)cc3)cc2C(=O)N([C@H](C)CO)C[C@@H]1C`, the result was inactive.

For the compound `C[C@H]1CN([C@@H](C)CO)C(=O)Cc2cc(NC(=O)Nc3cccc4ccccc34)ccc2O[C@H]1CN(C)CC1CC1`, the outcome was inactive.

Take `CCO/C([O-])=N\c1c[n+](N2CCOCC2)no1`: the result was inactive.

Take `COc1ccc(CN(C)C[C@H]2Oc3ccc(NC(=O)Cn4cnnn4)cc3CC(=O)N([C@@H](C)CO)C[C@@H]2C)cc1`: the outcome was inactive.

Consider `COc1ccc(CN(C)C[C@@H]2Oc3ccc(NC(=O)Nc4ccc(OC)cc4)cc3C(=O)N([C@H](C)CO)C[C@H]2C)cc1`, for which the result was inactive.

On to `Cc1cc(C)cc(N2C(=O)CSC2c2cccc([N+](=O)[O-])c2)c1` (centres undefined), for which the result was inactive.

In the case of `C[C@@H]1CN([C@@H](C)CO)C(=O)c2cc(NC(=O)Nc3ccc4c(c3)OCO4)ccc2O[C@@H](C)CCCCO[C@@H]1CN(C)Cc1ccccc1`, the compound was called active.

As to `OCCNc1nc(Nc2ccc(Cl)cc2)nc(N2CCCCC2)n1`, the call was inactive.

As for `C[C@H]1CCCCO[C@@H](CN(C)C(=O)C2CCCCC2)[C@@H](C)CN([C@@H](C)CO)C(=O)c2cc(NS(=O)(=O)c3cccs3)ccc2O1`, the result was inactive.

On to `Cc1noc(C)c1S(=O)(=O)N(C)C[C@H]1Oc2ccc(NC(=O)CCN3CCOCC3)cc2CC(=O)N([C@H](C)CO)C[C@H]1C`, for which the outcome was inactive.

In the case of `CC(=O)c1cccc(NC(=O)c2ccc(CNS(=O)(=O)c3ccc(C(C)(C)C)cc3)cc2)c1`, the outcome was inactive.

`COc1ccc(CN(C)C[C@H]2Oc3c(NS(=O)(=O)c4ccc(Cl)cc4)cccc3C(=O)N([C@H](C)CO)C[C@@H]2C)cc1`: the result was inactive.

As to `C[C@@H]1CCCCO[C@H](CN(C)S(=O)(=O)c2cccs2)[C@H](C)CN([C@@H](C)CO)C(=O)c2cc(NS(=O)(=O)c3cccs3)ccc2O1`, the compound was classed as inactive.

With `CO[C@H]1C(=O)c2c(O)c(CC=C(C)C)c(O)c(CC=C(C)C)c2O[C@@H]1c1ccc(O)cc1`, the outcome was inactive.

Consider `C[C@H]1CN([C@@H](C)CO)C(=O)c2cc(NC(=O)Nc3ccc4c(c3)OCO4)ccc2O[C@@H]1CN(C)CC1CCCCC1`, for which the outcome was inactive.

Take `C[C@H]1CN([C@@H](C)CO)C(=O)Cc2cc(NC(=O)Nc3ccc4c(c3)OCO4)ccc2O[C@H]1CN(C)CC1CC1`: the call was inactive.

`O=C1O[C@H](c2ccccc2)[C@H](c2ccccc2)N2[C@H]1[C@@H](C(=O)N1CCN(c3ncccn3)CC1)[C@]1(C(=O)Nc3ccccc31)[C@H]2c1ccc(OCCO)cc1`: the compound was classed as inactive.

Consider `C[C@H](CO)N1C[C@H](C)[C@H](CN(C)Cc2ccccc2)OCCCC[C@H](C)Oc2ccc(NC(=O)CCC(F)(F)F)cc2C1=O`, for which the compound was called inactive.

Consider `C[C@H](CO)N1C[C@H](C)[C@H](CN(C)S(=O)(=O)c2cn(C)cn2)Oc2c(NC(=O)c3ccncc3)cccc2C1=O`, for which the call was inactive.

`C[C@@H]1CN([C@H](C)CO)C(=O)Cc2cc(NC(=O)C3CC3)ccc2O[C@H]1CN(C)Cc1ccc(Cl)c(Cl)c1`: the outcome was active.

Consider `C=C1C[C@@H]2COC(=O)[C@]2(Cc2ccc3ccccc3c2)C1`, for which the compound was called inactive.

Take `CCN1CCN(S(=O)(=O)c2cc(OCC(N)=O)c(C)cc2Cl)CC1`: the result was inactive.

In the case of `COc1ccc(S(=O)(=O)Nc2ccc3c(c2)CC(=O)N([C@H](C)CO)C[C@H](C)[C@@H](CN(C)C)O3)cc1`, the call was inactive.

As to `C[C@@H]1CN([C@H](C)CO)C(=O)c2cc(NS(=O)(=O)c3ccccc3)ccc2O[C@H]1CN(C)C(=O)Nc1ccc2c(c1)OCO2`, the compound was called inactive.

Take `C[C@H](CO)N1C[C@H](C)[C@H](CN(C)C)Oc2c(NC(=O)C3CCOCC3)cccc2C1=O`: the compound was classed as inactive.

Take `COC(=O)c1c(C)n(CCNc2ccc([N+](=O)[O-])cc2)c2ccc(O)cc12`: the outcome was inactive.

For the compound `COc1ccc(C#Cc2ccc3c(c2)[C@]2(C(=O)N3)[C@H](c3ccccc3OCCO)N3[C@H](c4ccccc4)[C@H](c4ccccc4)OC(=O)[C@H]3[C@@H]2C(=O)N2CCCCCCC2)cc1`, the result was active.

For the compound `C[C@H](CO)N1C[C@H](C)[C@H](CN(C)Cc2ccncc2)Oc2ccc(NC(=O)Cc3cn(C)c4ccccc34)cc2CC1=O`, the result was inactive.

Take `C[C@H]1CN([C@@H](C)CO)C(=O)Cc2cc(NS(C)(=O)=O)ccc2O[C@@H]1CN(C)CC1CC1`: the call was inactive.

Consider `O=C1O[C@@H](c2ccccc2)[C@@H](c2ccccc2)N2[C@@H](c3ccccc3OCCO)[C@]3(C(=O)Nc4ccccc43)[C@@H](C(=O)N3CCCCCCC3)[C@H]12`, for which the compound was called active.

For the compound `Cc1cc(C(=O)Nc2cccc3c2O[C@@H](CN(C)Cc2ccc(C(=O)O)cc2)[C@H](C)CN([C@@H](C)CO)C3=O)n(C)n1`, the compound was classed as inactive.

For `CC(C)NC(=O)Nc1ccc2c(c1)C(=O)N([C@@H](C)CO)C[C@H](C)[C@@H](CN(C)C(=O)Nc1ccc(F)cc1)OCCCC[C@H](C)O2`, the result was inactive.

Turning to `CC(C)NC(=O)N(C)C[C@@H]1Oc2ccc(NC(=O)C3CC3)cc2C(=O)N([C@@H](C)CO)C[C@H]1C`, the call was inactive.

Regarding `COc1ccc(C)cc1NC(=O)CSc1nc(SC)ns1`, the compound was classed as inactive.

`Cc1noc(C)c1NC(=O)N(C)C[C@H]1Oc2ccc(N(C)C)cc2CC(=O)N([C@H](C)CO)C[C@H]1C`: the compound was classed as inactive.

On to `COc1ccc2nc(SCC(=O)Nc3ccc(I)cc3)[nH]c2c1`, for which the compound was classed as inactive.

Take `C[C@H](CO)N1C[C@H](C)[C@@H](CN(C)C(=O)NC2CCCCC2)Oc2ccc(NC(=O)c3ccncc3)cc2CC1=O`: the compound was called inactive.

As for `C[C@H]1CN([C@@H](C)CO)C(=O)c2cccc(NS(=O)(=O)c3ccccc3)c2O[C@@H]1CN(C)C(=O)Nc1ccc(C(F)(F)F)cc1`, the compound was classed as inactive.

For the compound `COC(=O)C1(Cc2ccc(O)c(CC3OC3(C)C)c2)OC(=O)C(=O)C1c1ccc(O)cc1` (centres undefined), the result was inactive.

In the case of `COC(=O)C(CC#Cc1ccc2c(c1)[C@]1(C(=O)N2)[C@H](c2ccccc2OCCO)N2[C@H](c3ccccc3)[C@H](c3ccccc3)OC(=O)[C@H]2[C@@H]1C(N)=O)C(=O)OC`, the outcome was inactive.

For the compound `C[C@@H]1CN([C@@H](C)CO)C(=O)c2cccc(NS(=O)(=O)c3ccc(F)cc3)c2O[C@H]1CN(C)C(=O)NC1CCCCC1`, the outcome was inactive.

Regarding `C[C@H]1CN([C@@H](C)CO)C(=O)c2cccc(NC(=O)Nc3ccccc3)c2O[C@@H]1CN(C)S(C)(=O)=O`, the result was inactive.

For the compound `COC(=O)C1=CO[C@@H](O[C@@H]2O[C@H](CO)[C@@H](O)[C@H](O)[C@H]2O)[C@@H]2[C@@](C)(O)[C@@H](OC(=O)/C=C/c3ccc(OC)c(OC)c3)C[C@]12O`, the call was inactive.

With `C[C@H](CO)N1C[C@H](C)[C@H](CN(C)C(=O)c2ccccc2)OCCCC[C@H](C)Oc2ccc(NS(C)(=O)=O)cc2C1=O`, the outcome was inactive.

Turning to `C[C@H](CO)N1C[C@H](C)[C@@H](CN(C)CC2CC2)Oc2ccc(NS(=O)(=O)c3cn(C)cn3)cc2CC1=O`, the compound was called inactive.

For the compound `C[C@@H]1CCCCO[C@H](CN(C)S(=O)(=O)c2ccccc2)[C@H](C)CN([C@@H](C)CO)C(=O)c2cc(N(C)C)ccc2O1`, the compound was called inactive.

As to `COc1ccc(CN(C)C[C@H]2Oc3c(NC(=O)c4ccncc4)cccc3C(=O)N([C@H](C)CO)C[C@@H]2C)cc1`, the outcome was inactive.

With `Cc1noc(C)c1NC(=O)Nc1ccc2c(c1)CC(=O)N([C@H](C)CO)C[C@@H](C)[C@@H](CN(C)Cc1ccncc1)O2`, the outcome was inactive.

As for `Cc1noc(C)c1S(=O)(=O)Nc1ccc2c(c1)CC(=O)N([C@@H](C)CO)C[C@@H](C)[C@H](CN(C)C)O2`, the result was inactive.

Turning to `C[C@H](CO)N1C[C@H](C)[C@@H](CN(C)C(=O)Nc2ccccc2F)OCc2cn(nn2)CCCC1=O`, the result was inactive.

With `C[C@H](CO)N1C[C@H](C)[C@H](CN(C)C(=O)Nc2ccc(C(F)(F)F)cc2)Oc2ccc(NS(C)(=O)=O)cc2CC1=O`, the compound was classed as inactive.

Consider `C[C@@H]1CN([C@@H](C)CO)C(=O)c2cccc(NC(=O)c3ccncc3)c2O[C@H]1CN(C)S(=O)(=O)c1ccc(F)cc1`, for which the result was inactive.

For `C[C@@H]1CN([C@H](C)CO)C(=O)c2cccc(NS(=O)(=O)c3ccc(Cl)cc3)c2O[C@@H]1CN(C)CC1CC1`, the result was inactive.

With `C[C@H](CO)N1C[C@H](C)[C@H](CN(C)C)Oc2ccc(NC(=O)Cc3ccccc3)cc2CC1=O`, the compound was classed as inactive.

For `C[C@H](CO)N1C[C@H](C)[C@@H](CN(C)C(=O)Nc2ccccc2)Oc2ccc(NC(=O)C3CC3)cc2CC1=O`, the result was inactive.

For the compound `O=C(C1=C[C@H](C2CC2)C[C@H](OCc2ccc(CO)cc2)O1)N1CCN(Cc2ccccc2)CC1`, the compound was classed as inactive.

Regarding `COc1cc([C@H](Cc2ccccc2)NC(C)=O)oc(=O)c1`, the result was inactive.

As for `C[C@@H]1CN([C@H](C)CO)C(=O)Cc2cc(NC(=O)C3CC3)ccc2O[C@H]1CN(C)Cc1ccc2c(c1)OCO2`, the outcome was inactive.

For the compound `C[C@@H]1CC[C@]2(C)[C@H](CC[C@@H](O)[C@]2(C)O)[C@@]1(C)CC(=O)c1ccoc1`, the outcome was inactive.

Turning to `CCc1ccc2c(c1)c1nc3ccccc3nc1n2CC(=O)OC`, the result was inactive.
